Data on 40 compounds can be found in PubChem BioAssay (NCI).

“And” between values parts separate entries of the source, which are not always exact repeats. Equal values may be shown once. The panel holds about 83,000 compounds, 20% with a hit somewhere; the sample as a whole holds those more often.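 Interpretation: 100, growth as untreated; towards 0, rising growth inhibition; 0, no net growth; 0 to -100, cell death. Compounds scoring below 10 were considered active.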 The source made the active and inactive calls.

For this experiment, the system named is HL-60(TB) leukemia. Briefly: NCI-60 one-dose screen, 48 h (100 = growth as untreated, 0 = no growth, -100 = all killed). The following applies: 10 µM unless noted.
As to `O=C(O)c1ccc(-n2cc(/C=N/Nc3ccc(F)cc3)c(-c3cc4ccccc4oc3=O)n2)cc1`, the growth is 6.08% (active).
Under `Cc1nc2ncccc2nc1Nc1ccc(S(=O)(=O)Nc2ccccn2)cc1` stands 100% (inactive); under `CC(=O)Oc1cc(C(C)C)c(OCCN(C)C)cc1C`, 131% (inactive).
For the compound `CC(=O)c1cc2c(N)c(C(=O)Nc3cncc4ccccc34)sc2nc1C`, the growth was 91.6% (inactive).
`CCOc1nc(-c2ccccc2)cc2c(O)c(C(=O)N/N=C/c3ccccc3O)[nH]c(=O)c12`: the growth was 133% (inactive).
For `c1ccc2cc3nc4cc5ccccc5cc4nc3cc2c1` the value was 90.5% (inactive); for `Oc1c(Br)cc(Cl)cc1C(c1cc(Cl)cc(Br)c1O)C(Cl)(Cl)Cl`, 9.73% (active); for `Cc1oc(-c2ccc(Cl)cc2)nc1/C=C/C(=O)c1ccccc1`, 97.1% (inactive).
For `C#C[C@@]1(O)[C@@H](CO)O[C@@H](n2cc(F)c3c(N)ncnc32)[C@@H]1O` the value was -22.8% (active); for `CC(=O)c1c(-c2ccc(OC(F)(F)F)cc2)nc2ccccn12`, 115% (inactive).
As for `COc1ccc(-c2cc(-c3cc4ccccc4oc3=O)n(-c3ccccc3)n2)cc1`, the growth is 91.6% (inactive).
As for `O=C1c2cccnc2C(=O)c2c1c(C(=O)NCCn1ccnc1)c1ccccn21`, the growth was 0.989% (active).
Under `Fc1ccc(-c2cn3c(nc4ccccc43)c(-c3ccccc3)n2)cc1` stands 99.8% (inactive); under `COc1cc(C2NC(c3ccc(Cl)cc3)C(C)C(=NC(=O)c3cnccn3)C2C)cc(OC)c1OC` (stereo not given), 98.4% (inactive).
Under `N#CC1=C(c2ccc(Cl)cc2)Nc2c(c(-c3ccc(Cl)cc3)nn2-c2ccccc2)C12C(=O)Nc1ccc(Cl)cc12` (stereo not given) stands 15.2% (inactive).
For `[2H]C1([2H])[C@H](C)O[C@H](C)C([2H])([2H])N1c1ccc(NC(=O)c2cccc(-c3ccc(OC(F)(F)F)cc3)c2C)cn1` the value was 56.3% (inactive).
For the compound `C/C(=N/NC(N)=S)c1ccc(C)cc1`, the growth was 92% (inactive).
For `O=C1C=CC(=O)N1c1cccc(N2C(=O)C=CC2=O)c1` the value was 97.9% (inactive); for `CC(C)NC1CCC(Nc2ccnc3cc(Cl)ccc23)CC1` (stereo not given), 57.9% (inactive).
Consider `Oc1ccccc1/C=N\NC(=S)N/N=C/c1ccccc1O`, for which the growth is -7.82% (active) and 18.6% (inactive).
For the compound `C=C(C)[C@@H]1CC[C@]2(C)[C@H](CC=C3[C@@H]4[C@@H](C)[C@H](C)CC[C@]4(C(N)=O)CC[C@]32C)[C@@]1(C)CCC#N`, the growth is -28.7% [100 µM] (active).
Take `Cc1[nH]c(C(=O)Nc2ccccc2OCc2cccc(C(=O)NCCN)c2)c(Cl)c1Cl`: the growth is 45% (inactive).
Take `COCCNC(C(=O)c1ccccc1)c1ccccc1` (stereo not given): the growth is 103% (inactive).
For `O=S(=O)(Nc1ccccc1)C1CCCCC1` the value was 97.2% (inactive) and 106% (inactive); for `N#Cc1ccc(NC(=O)Nc2ccc(Oc3ccc(NC(=O)Nc4ccc(C#N)cc4)cc3)cc2)cc1`, -38.5% (active); for `Cc1c(C(=O)O[C@H]2[C@@H]3[C@H](C)CC[C@H]3[C@]3(C)O[C@@]2(C2CCCCC2)C[C@H]3OC(=O)CO)ccc2ccccc12`, -31.5% (active).
Under `O=C(O)C1(C(=O)O)CCC1.[NH2-].[NH2-].[Pt+2]` stands 103% (inactive) and 58.7% (inactive).
For `Cc1ccc(/C=N/Nc2nc(Nc3ccccc3)nc(-n3nc(C)cc3C)n2)cc1` the value was 53.3% (inactive); for `CC(=O)c1cccc(NS(=O)(=O)c2ccc(C)cc2)c1`, 70.9% (inactive); for `OCCCC1CCN(C(Cc2ccccc2)c2ccccc2)CC1` (stereo not given), 95.8% (inactive).
Consider `COC(=O)/C(CCC=C(C)C)=C1\[C@@H](OC(C)=O)C[C@@]2(C)[C@H]1CC(=O)N[C@H]1[C@@]3(C)CCNC(=O)[C@@H](C)[C@@H]3CC[C@@]12C`, for which the growth was 102% (inactive).
Under `C=CCn1c(SCC(=O)Nc2ccc(C(=O)/C=C/c3cc(OC)c(OC)c(OC)c3)cc2)nnc1-c1cc(-c2ccc(S(C)(=O)=O)cc2)nc2ccccc12` stands 69.8% (inactive); under `COc1cccc(-c2nn(-c3ccccc3)cc2-c2ccnc(NCCNC(=O)Nc3cccc(C(F)(F)F)c3)c2)c1`, 2.15% (active); under `O=[N+]([O-])C=C(c1ccccc1)c1ccccc1`, 60.2% (inactive).
Regarding `COc1ccc2c(O)c(/C=C3\N=Nc4ncccc43)oc2c1C[C@H]1CCNC[C@H]1F`, the growth was -45.4% (active).
With `CCc1ccc(Oc2cn[nH]c2-c2ccc(OCCc3ccc(F)cc3)cc2O)cc1`, the growth is 111% (inactive).
For `Nc1nc(=S)c2ncn(C3OC(COP(=O)(O)O)C(O)C3O)c2[nH]1` (stereo not given), the growth was 16.3% (inactive).
On to `Cc1cc2c(O)c(-c3cc(Cl)ccc3Cl)c3sc(=O)oc3c2cc1C`, for which the growth was 64.1% (inactive).
Under `N#CCCN1C(=O)CCC1C(=O)O` (stereo not given) stands 85.9% (inactive); under `COc1ccc2c(CCC(c3ccccc3)c3ccccc3)c3[n+](cc2c1OC)CCc1cc2c(cc1-3)OCO2`, -40.6% (active).
